Source: PubChem BioAssay
TRHR enhancer – qHTS for Small Molecule Agonists and Allosteric Enhancers of Human TRH Receptor: Primary Screen for Enhancers; Thyrotropin-releasing hormone receptor (Homo sapiens), P34981; TRHR cells, fluo-8 calcium fluorescence, EC20 TRH enhancement; enhancement, % at 2 µM; AID 493056, 2011; 360,000 tested, 0.66% active; in the data active = enhancement above about 30%; note: 0% is about no effect
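TRHR-expressing cells loaded with fluo-8 calcium dye were read kinetically (ex 480/em 530) during compound addition, then stimulated with an EC20 of TRH (10 nM final). Enhancement of the Gq-mediated intracellular calcium response was scored.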
TRHR ag – qHTS for Small Molecule Agonists and Allosteric Enhancers of Human TRH Receptor: Primary Screen for Agonists. Thyrotropin-releasing hormone receptor (Homo sapiens), P34981. TRHR cells, calcium flux fluo-8, FDSS agonist mode. activation, % at 2 µM. 360,000 tested, 0.18% active; note: 0% is about no effect
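TRHR-expressing cells, plated overnight in medium with 10% serum, were loaded with fluo-8 calcium dye at room temperature. After a 10 s baseline, library compound was pin-added and calcium release was recorded kinetically (ex 480/em 530) as agonist response.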
D1 antag – Antagonist of Human D 1 Dopamine Receptor: qHTS. HEK293 TREx D1 cells, calcium flux, dopamine EC80; stronger effect = lower value. activity change, negative = inhibition, % at 10 µM. 360,000 tested, 3.2% active; in the data active = activity change below about -30%; note: % is set by controls: 0 for no effect and ±100 for the full control effect
Target sequence (P21728 whole entry, looked up): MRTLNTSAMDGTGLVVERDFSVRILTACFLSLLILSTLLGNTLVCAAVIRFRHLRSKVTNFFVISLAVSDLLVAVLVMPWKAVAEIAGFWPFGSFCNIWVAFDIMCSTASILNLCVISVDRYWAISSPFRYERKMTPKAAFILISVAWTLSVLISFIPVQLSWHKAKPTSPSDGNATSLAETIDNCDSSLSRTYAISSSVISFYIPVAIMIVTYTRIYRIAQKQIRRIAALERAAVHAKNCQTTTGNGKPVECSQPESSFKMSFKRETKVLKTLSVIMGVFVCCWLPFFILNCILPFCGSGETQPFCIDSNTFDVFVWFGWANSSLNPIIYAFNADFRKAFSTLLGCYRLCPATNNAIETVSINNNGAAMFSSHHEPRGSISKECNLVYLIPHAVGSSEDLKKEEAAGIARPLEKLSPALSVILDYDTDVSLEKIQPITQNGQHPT
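Allosteric or orthosteric antagonism assessed as attenuation of the calcium response to EC80 dopamine, added 180 s after compound, in induced HEK293 Trex D1 cells loaded with no-wash calcium dye.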
D1 agonist – Allosteric Agonists of the Human D1 Dopamine Receptor: qHTS; D(1A) dopamine receptor (Homo sapiens), P21728; HEK293 T-REx D1 cells, calcium flux, agonist mode; activation, % at 2 µM; 360,000 tested, 1% active; AID 504660, 2011; note: 0% is about no effect
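Inducible HEK293 T-REx D1 cells, force-coupled to calcium signalling, were plated at 4000 cells/well with tetracycline and held overnight at 30 C. After no-wash calcium dye loading, compound-evoked calcium rise over 180 s flagged agonists.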
D1 PAM – Potentiators of Human D1 Dopamine Receptor: qHTS. 360,000 tested, 0.036% active. AID 504651, 2011. D(1A) dopamine receptor (Homo sapiens), P21728. potentiation, % at 10 µM. HEK293 TREx D1 cells, calcium flux, dopamine EC20 potentiation; in the data active = potentiation above about 30%; note: 0% is about no effect
* hit, by the source's call; . = no result given. An excerpt weighted towards active compounds, which were near 4.7% of everything screened. Cut-off read from the data, not from the text of the source, unless noted: active = activation above about 30%; inactive = the rest.

SMILES	TRHR enhancer	TRHR ag	D1 antag	D1 agonist	D1 PAM
CN(Cc1ccccc1)S(=O)(=O)c1ccc(NS(=O)(=O)Cc2ccccc2)cc1	0.6	-0.4	-34.3*	4.4	0.4
c1ccc(CN2CCC(Nc3nc(-c4ccccc4)nc4ccccc34)CC2)cc1	1.3	1.3	-0.7	6.8	-2.5
COc1ccc(C(=O)N/C(=C\c2cccc3ccccc23)C(=O)N2CCN(C)CC2)cc1	0.5	1.3	5.0	5.7	3.0
Cc1ccc(-c2cn3cccc(C)c3n2)cc1	2.6	-1.9	-4.3	2.0	3.5
COc1ccccc1C(=O)Nc1ccccc1N1CCN(S(C)(=O)=O)CC1	-1.8	-4.4	-36.9*	18.1	-6.7
CCOC(=O)C1CCN(C(=O)CCn2c(=O)[nH]c3ccsc3c2=O)CC1	3.4	0.5	-37.0*	2.4	-7.3
N#CC(c1ccc(Cl)cc1)c1ncc(C(F)(F)F)cc1Cl (stereo unspecified)	-1.3	0.0	-51.4*	24.8	-3.9
COc1cc(OC)c(NC(=O)CSc2nccn2C)cc1Cl	9.2	0.5	5.0	0.1	-3.9
O=C(O)c1c(Cl)c(Cl)c(Cl)c(Cl)c1C(=O)N1CCCCCC1	1.8	0.6	3.1	2.4	-4.0
Nc1c(N(CCC2=CCCCC2)C(=O)c2ccccc2F)c(=O)[nH]c(=O)n1Cc1ccccc1	6.8	1.3	-6.2	1.7	4.3
CC(=O)Nc1ccc(Nc2nnc(-c3ccc(C)c(S(=O)(=O)NCCO)c3)c3ccccc23)cc1	3.4	0.1	2.2	1.5	-4.2
COc1ccccc1-[n+]1c(C)cc(/C=C2\Sc3ccccc3N2C)cc1C	89.6*	60.8*	21.1	41.8*	-0.6
CCC1(c2ccc(F)cc2)NC(=O)N(CC(=O)Nc2cccnc2Cl)C1=O (stereo unspecified)	3.7	5.0	6.0	42.9*	5.5
Cc1noc(C)c1CSCC(=O)N(C)CC(=O)Nc1ccccc1Br	-4.9	-0.3	-47.1*	4.3	-3.4
COc1ccccc1N(CC(=O)NCCSCc1ccccc1)S(C)(=O)=O	-0.1	-1.0	-15.5	1.3	-3.4
COC(=O)CSc1ccsc1C(=O)O	-5.4	0.9	1.8	2.9	-2.6
Cc1c(/C=N\NC(=O)c2ccc(F)cc2)cnn1C	0.0	0.3	-21.8	0.6	1.6
COc1ccccc1CNS(=O)(=O)c1ccc(-c2cc(C(F)(F)F)on2)s1	1.6	2.4	-3.3	33.1*	-1.8
Cc1csc(SCC(=O)Nc2ccc(C)c(F)c2)n1	-3.0	-0.7	-39.5*	0.9	3.4
O=C(COC(=O)/C=C/c1ccccc1Cl)NC(=O)NCc1ccccc1	-2.2	0.8	-10.6	31.8*	7.9
Cc1ccc2nc(SCC(=O)NCCCN3CCCC3=O)[nH]c2c1	-5.5	0.5	30.1	1.5	-1.3
CC(=O)Nc1ccc(S(=O)(=O)Oc2ccc3c(c2)C(C)=CC(C)(C)N3)cc1	-6.0	0.7	-41.6*	19.6	-5.4
COc1ccc(C(=O)C2CCCN(Cc3ccc(C#CCCO)cc3)C2)cc1F (stereo unspecified)	1.2	-1.1	-37.0*	26.6	-3.0
CCC1Oc2ccccc2N(CC(=O)NCCC2=CCCCC2)C1=O (stereo unspecified)	-0.9	-0.9	-33.7*	6.1	-1.1
CSC1=NCCN1C(=O)Cc1ccc(Cl)cc1	-5.2	0.1	23.5	1.6	.
O=C(CCc1ccccc1)NCCSc1ccccc1	-4.2	-0.8	4.5	0.0	1.0
CCn1cc(Cl)c(C(=O)Nc2cccc(C(F)(F)F)c2)n1	5.0	-0.9	-35.8*	1.3	-0.4
